Only some compounds are listed: those with a hit (about 21% of all), similar ones and a draw of the others.
Shiga toxin inh: Shiga toxin inhibition. Vero cells, Shiga toxin protein synthesis inhibition reporter. inhibition, % at 38.7 µM. 290,000 compounds, 9.2% hits; in the data active means inhibition mostly above about 28%, no sharp cut-off; inactive means mostly below about 43%; further: 0% is about no effect
Cycloheximide cs: counter-screen hit for Shiga toxin inhibitors, cycloheximide; cell reporter, cycloheximide protein synthesis inhibition counterscreen; max response, %; 300,000 compounds, 12% hits; AID 2314; in the data active means max response mostly above about 13%, no sharp cut-off; inactive means mostly below about 14%; further: read at 38.3 µM for the half of the compounds with a filed dose; 0% is about no effect
Pf growth 96h: P. falciparum growth inhibition at 96 hours. P. falciparum luciferase reporter growth, 96 h. Potency, µM (series often up to 28.7 µM), for inactives: at the top dose activity change, negative = inhibition, usual class: inhibitors. 320,000 compounds, 6.9% hits. AID 504834; further: potency means the concentration at half of the fitted maximal effect; on the % scale 0 is the no-effect control and ±100 the full control effect
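96 h incubation, 37 C, 5% CO2, of luciferase-reporter P. falciparum-infected RBCs (2% hematocrit, 0.05% parasitemia final) with test compounds; endpoint luminescence.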
NS1 function inh: blocks influenza NS1 protein function | AID 2326 | 270,000 compounds, 0.4% hits | Potency, µM (top dose mostly 46.1 µM), inactives show top-dose activity, positive = more growth; calls by dose curve; further: potency means the concentration at half of the fitted maximal effect; actives are rising curves; nearly all actives have a fitted effect of over 50% in size
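In this qHTS, NS1 from influenza A is expressed in budding yeast, where it slows growth. Cells are switched from glucose to 2% galactose medium (pH 6.0, -URA), treated with compound, and growth recovery is read at OD600.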
Pf growth 48h: inhibits P. falciparum growth in the first generation, 48 h; Potency, µM (top dose mostly 28.7 µM), for the others: at the highest dose activity change, negative = inhibition, most hits filed as inhibitors; 310,000 compounds, 5.9% hits; P. falciparum luciferase growth in erythrocytes, 48 h; further: potency means the concentration at half of the fitted maximal effect; on the % scale 0 is the no-effect control and ±100 the full control effect
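Here the parasites carry a stable luciferase gene and grow inside erythrocytes in Albumax-based RPMI medium with compound for one erythrocytic cycle. Activity is scored as loss of luminescent signal.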
Sm TGR block: inhibitors of Schistosoma mansoni thioredoxin glutathione reductase; purified TGR, DTNB reduction, TNB absorbance 405 nm; Potency, µM (series often up to 114 µM), without a hit: at the highest dose activity change, negative = inhibition, actives largely listed as inhibitors; AID 485364; 360,000 compounds, 3% hits; Q962Y6; further: potency means the concentration at half of the fitted maximal effect; on the % scale 0 is the no-effect control and ±100 the full control effect; nearly all actives have a fitted effect of over 60% in size
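First, TGR (20 nM dispensed) and NADPH were mixed with compound. Second, a 15 min room-temperature incubation followed. Third, further NADPH and then DTNB were added to start the reaction. Finally, TNB absorbance was monitored kinetically.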
An asterisk follows results filed as active; i = inactive; ? = inconclusive; . = not tested or not shown; [ ] = remark or other dose. Unless noted, the call rests on the fitted dose curve; in most records, active means well fitted curve in the direction sought with a large enough effect; inconclusive means small, poorly fitted or top-dose-only effect, or another doubt; inactive means no such curve, though single readings can be large; an effect the other way counts as inactive or inconclusive.

SMILES	Shiga toxin inh	Cycloheximide cs	Pf growth 96h	NS1 function inh	Pf growth 48h	Sm TGR block
C=C(C)CSc1nc2sc3c(c2c(=O)n1-c1ccc(OC)cc1)CCN(C)C3	5	-3	1µM*	1%	1.9µM*	-14%
CN(C(=S)NC(=O)c1ccccc1)C1CCCCC1	34*	15*	?	0%	?	5%
COc1cc(C(=O)NNC(=O)C2CC2)cc(OC)c1OC	-4	-3	51%	6%	40%	0%
CCOC(=O)c1[nH]c(C)c(CCC(=O)NCc2ccccc2)c1C	.	.	.	.	.	-1%
COc1ccc(CN(C)C(=O)c2cc(-c3ccccc3)nc3ccc(C)cc23)c(OC)c1OC	27	17*	?	-8%	8.3µM*	-20%
COc1ccc([C@]23Cc4c(ccc5ccccc45)C(O2)C2=C(CCCC2=O)O3)cc1	i	6	?	?	18%[5.75 µM]	-57%[22.9 µM]
Cc1cc(Cl)ccc1NC(=O)CS(=O)(=O)c1cccc2nsnc12	.	.	.	.	.	-16%
O=C(NCc1ccc(F)cc1)c1cc(-c2ccncc2)nc2ccccc12	-7	-1	?	-20%	3.7µM*	-8%
Fc1cccc(-c2nnn3c2nc(NC2CCCCC2)c2ccccc23)c1	.	.	.	.	.	1%
COc1ccccc1OCCC(=O)OCCN1C(=O)c2ccccc2C1=O	-4	-4	4%[5.75 µM]	-22%	.	-24%[11.4 µM]
COc1ccc(Br)cc1/C=N/NC(=O)c1ccc(OC)c(OC)c1	-4	-2	-4%	-14%	4.1µM*	6%
NC(=O)c1ccc(NC(=S)NCc2ccco2)cc1	39	11*	12µM*	.	21%	-27%
CSc1nsc(SCC(=O)Nc2ccccc2C(=O)O)n1	44*	19*	-25%	7%	16%	-12%
COc1cc(/C=C2/NC(=O)N(Cc3ccccc3F)C2=O)ccc1O	0	-6	37%	.	?	-14%
Cc1nc(C)c(C(=O)N/N=C/c2cc(Br)ccc2O)s1	-10	-2	5.2µM*	-2%	2.3µM*	-1%
COc1ccc(N(CC(=O)NCCSCc2ccco2)S(=O)(=O)c2ccccc2)cc1Cl	9	-2	?	11%	12µM*	18µM*
COc1ccc(CC(=O)N2CCN(c3ccccn3)CC2)cc1OC	5	-1	.	5%	-11%	3%
Cc1ccnc(NS(=O)(=O)c2ccc(NC(=O)C3CCCCC3C(=O)O)cc2)n1 (centres undefined)	22	-3	2.9µM*	-9%	27%	0%
COc1ccc(C(=O)OCC(=O)NCC2CCCCC2)cc1F	.	.	-3%	.	?	0%
CC1(C)CCc2cc(-c3ccnc(=S)[nH]3)ccc2O1	53*	42*	-70%	3%	-28%	2%
CC(=O)n1cc([C@@H]2C=C(C(=O)N3CCOCC3)O[C@H](OCCCCO)C2)c2ccccc21	-12	-2	9%	0%	?	?
Cc1nn(-c2ccccc2)c(C)c1CCC(=O)O	90*	42*	0%	2%	2%	7%
Cc1nc(-c2ccc(F)cc2)c(CC(=O)Nc2ccc(C)c(S(=O)(=O)N3CCOCC3)c2)s1	-8	2	9.3µM*	8%	8.3µM*	1%
COc1cc(/C=C(\C#N)C(=O)NC(C)C)cc(Cl)c1O	-5	-2	-5%	-10%	0%	-10%
CCCCC[C@H]1CN(Cc2ccccc2)C(=O)[C@@H]1CC(=O)NCc1ccc(OC)cc1	-5	-1	38%	-32%	-1%	-5%
SMILES	Shiga toxin inh	Cycloheximide cs	Pf growth 96h	NS1 function inh	Pf growth 48h	Sm TGR block
O=C(NN=C1CCCCCCC1)c1ccccn1	39	23*	185%	-2%	59%	0%
CC1NC(C)(C)Cc2c1ccc1ccccc21 (centres undefined)	-28	-1	-20%	-1%	-1%	0%[57.1 µM]
O=C1NC(=O)N(c2ccc(F)cc2)C(=O)/C1=C/c1ccc(N2CCOCC2)cc1	-11	8	1%	.	-3%	1%
O=C(CCc1c[nH]c2ccccc12)NCCc1ccc2c(c1)OCCO2	84*	17	-17%	-3%	?	0%
O=C(CSc1nc2ccccc2s1)N1CCCCC1	124*	43*	.	-8%	129%	-2%
COc1ccc(-c2cc(C(=O)N3CCCC(C(F)(F)F)C3)c3ccccc3n2)cc1 (centres undefined)	.	.	-107%	.	?	1%
COCc1nc2oc3ccc(F)cc3c(=O)c2cc1C(=O)OC	3	14	82%	-1%	68%	0%
CNC(=S)NC(CC(=O)OC)c1ccc2c(c1)OCO2 (centres undefined)	-5	-3	39%	1%	5%	3%
CN(C)S(=O)(=O)c1ccc(NC(=S)NC(=O)c2cccs2)cc1	23	11*	9.3µM*	6%	13%	?
O=S(=O)(Nc1cccc(-c2ccc(N3CCCCCC3)nn2)c1)c1ccccc1F	110*	32*	15µM*	-5%	99%	-10%
CNc1ncc(C(=O)c2ccccc2)s1	70*	41*	284%	-26%	107%	-16%
O=C(NCC(c1ccc(F)cc1)N1CCOCC1)c1ccc(C(=O)c2ccccc2)cc1 (centres undefined)	-4	1	?	-18%	11%	-4%
CCc1ccc(NC(=S)N2CCN(S(=O)(=O)c3ccccc3)CC2)cc1	16	1	59%	5%	13%	0%
Cc1ccc(NC(=O)Cc2c(O)c3ccccc3[nH]c2=O)c(C)c1	22	18*	57%	2%	21%	-5%
C=CCOc1ccc(C2C(C(=O)c3ccc(C)o3)=C(O)C(=O)N2Cc2cccnc2)cc1 (centres undefined)	-3	2	33%	-8%	-9%	-32%
O=C(NC(CC(=O)N1CCN(c2ccccc2O)CC1)c1ccccc1)c1ccccc1Cl (centres undefined)	.	.	?	.	10µM*	5%
CCCCNS(=O)(=O)c1ccc(NC(=O)c2c(-c3ccccc3Cl)noc2C)cc1	-19	-6	5.2µM*	1%	.	8%
NNc1nc2c(F)cc(F)cc2s1	82*	70*	36%	-10%	63%	-12%
O=C(NCc1ccc2c(c1)OCO2)c1ccccn1	-6	20*	37%	5%	62%	-8%
COc1ccc(/C=N/Nc2nc(-c3ccc(C)cc3)c(NC(C)=O)s2)cc1	19	21	4.7µM*	18%	2.3µM*	4%
